Laboratory results published in PubChem BioAssay (EPA / NIEHS).
Records with an inconclusive call do not appear. Calls of active or inactive are those of the source. How the source made its calls, unless noted: active means hit-call score of the fitted dose curve at least 0.9, where 1 is the maximum; inconclusive means response in the unintended direction; inactive means score below 0.9.

Assays:
[1] = ATG_TAL_CIS: Attagene CIS-FACTORIAL HepG2 Assay for human TAL Basal Promoter (AID 2282966; active means hit-call score of the fitted dose curve at least 0.9, where 1 is the maximum; inactive means score below 0.9;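 further: background control endpoint measuring basal TAL promoter reporter mRNA not a specific factor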); settings: HepG2 Attagene cis-factorial TAL promoter reporter; actives raise or lower the signal
Summary of the method: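 Steps: transfect HepG2 with multiple reporter transcription units; dose 24 h; isolate RNA, reverse-transcribe, PCR-amplify, label with 6-FAM, digest with HpaI; resolve by capillary electrophoresis. Bidirectional fitting against DMSO baseline.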

[2] = ATG_TGFb_CIS: Attagene CIS-FACTORIAL HepG2 Assay for human Transforming Growth Factor (TGF) (AID 2282967; active means hit-call score of the fitted dose curve at least 0.9, where 1 is the maximum; inactive means score below 0.9); settings: HepG2 Attagene CIS TGFb reporter, mRNA transcription; actives raise or lower the signal
Summary of the method: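 Transient MRTU transfection of HepG2 (FuGene 6). Dose 24 h. TriZol RNA, oligo(dT) RT, PCR, 6-FAM primer extension, HpaI cut, CE. Bidirectional fit, DMSO = baseline.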

[3] = biological target: Estrogen receptor (Homo sapiens) (UniProt P03372); assay: ATG_ERa_TRANS: Attagene TRANS-FACTORIAL HepG2 Assay for human Estrogen Receptor alpha (ERa) (AID 2282970); settings: HepG2 Attagene TRANS ERa GAL4 reporter, mRNA
Chain of Estrogen receptor (Homo sapiens) (P03372 whole entry, looked up, the tested form may be a part): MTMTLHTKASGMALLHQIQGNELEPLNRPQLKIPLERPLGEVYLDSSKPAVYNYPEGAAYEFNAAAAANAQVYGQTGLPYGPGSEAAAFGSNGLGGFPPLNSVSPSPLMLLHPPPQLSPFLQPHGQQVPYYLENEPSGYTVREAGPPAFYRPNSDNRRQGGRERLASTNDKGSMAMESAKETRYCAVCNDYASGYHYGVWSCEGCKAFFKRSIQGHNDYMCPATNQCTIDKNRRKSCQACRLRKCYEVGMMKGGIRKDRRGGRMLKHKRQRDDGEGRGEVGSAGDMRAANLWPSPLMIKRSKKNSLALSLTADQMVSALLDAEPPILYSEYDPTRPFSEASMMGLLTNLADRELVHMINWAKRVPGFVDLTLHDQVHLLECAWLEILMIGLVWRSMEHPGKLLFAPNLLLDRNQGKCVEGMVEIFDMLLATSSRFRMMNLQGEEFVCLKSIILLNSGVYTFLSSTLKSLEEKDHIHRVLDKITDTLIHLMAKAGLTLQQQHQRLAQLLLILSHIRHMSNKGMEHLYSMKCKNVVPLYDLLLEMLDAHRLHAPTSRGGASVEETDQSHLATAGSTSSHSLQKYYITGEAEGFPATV
Summary of the method: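 Multiplexed cell-based reporter format in HepG2: chimeric ERa-Gal4 protein drives GAL4-UAS reporter transcription. Fluorescent reporter mRNA quantified by capillary electrophoresis 24 hours after dosing; endpoint fitted as signal gain against DMSO.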

[4] = biological target: X-box-binding protein 1 (Homo sapiens) (UniProt P17861); assay: ATG_Xbp1_CIS: Attagene CIS-FACTORIAL HepG2 Assay for human X-box Binding Protein 1 (XBP1) (AID 2282972; active means hit-call score of the fitted dose curve at least 0.9, where 1 is the maximum; inactive means score below 0.9); settings: HepG2 XBP1 cis-element reporter, Attagene multiplex; actives raise or lower the signal
Chain of X-box-binding protein 1 (Homo sapiens) (P17861 whole entry, looked up, the tested form may be a part): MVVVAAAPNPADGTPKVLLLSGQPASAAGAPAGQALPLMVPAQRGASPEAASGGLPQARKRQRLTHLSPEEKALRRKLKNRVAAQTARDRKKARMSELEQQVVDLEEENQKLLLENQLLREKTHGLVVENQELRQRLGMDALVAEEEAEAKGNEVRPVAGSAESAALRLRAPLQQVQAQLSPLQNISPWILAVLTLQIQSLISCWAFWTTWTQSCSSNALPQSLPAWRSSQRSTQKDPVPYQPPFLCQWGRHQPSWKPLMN
Summary of the method: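 Fluorescence-labelled cDNA fragments from reporter transcripts, separated by capillary electrophoresis, give the signal. Source: HepG2 cells transfected with promoter-driven reporter units, harvested 24 h post-dose. DMSO served as reference for bidirectional curve fitting.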

[5] = ATG_GAL4_TRANS: Attagene TRANS-FACTORIAL HepG2 Assay for GAL4 (Internal Marker) (AID 2282976); settings: HepG2 Attagene TRANS GAL4 internal marker reporter
Summary of the method: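 Liver HepG2 line bearing multiplexed GAL4-UAS reporter constructs; 24 h chemical treatment. Transcripts were quantified as fluorescent fragments on capillary electrophoresis after RT-PCR and HpaI cut, with activity fitted upward from DMSO.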

[6] = biological target: Hepatocyte nuclear factor 4-alpha (Homo sapiens) (UniProt P41235); assay: ATG_HNF4a_TRANS: Attagene TRANS-FACTORIAL HepG2 Assay for human Hepatocyte Nuclear Factor 4 alpha (HNF4a) (AID 2282982); settings: HepG2 HNF4a transactivation reporter, mRNA readout
Chain of Hepatocyte nuclear factor 4-alpha (Homo sapiens) (P41235 whole entry, looked up, the tested form may be a part): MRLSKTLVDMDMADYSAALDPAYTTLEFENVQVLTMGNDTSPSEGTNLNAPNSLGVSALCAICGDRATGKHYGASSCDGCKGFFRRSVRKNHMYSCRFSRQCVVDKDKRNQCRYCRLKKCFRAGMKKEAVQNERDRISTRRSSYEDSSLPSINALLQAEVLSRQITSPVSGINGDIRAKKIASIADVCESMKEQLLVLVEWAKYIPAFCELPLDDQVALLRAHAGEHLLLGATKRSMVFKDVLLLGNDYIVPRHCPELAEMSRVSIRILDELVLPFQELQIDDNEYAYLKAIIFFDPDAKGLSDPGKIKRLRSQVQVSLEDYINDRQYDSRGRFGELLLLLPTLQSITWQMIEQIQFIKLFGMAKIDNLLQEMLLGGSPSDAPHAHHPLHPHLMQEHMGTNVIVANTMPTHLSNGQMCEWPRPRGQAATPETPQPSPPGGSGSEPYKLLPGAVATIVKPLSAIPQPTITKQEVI
Summary of the method: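 HepG2 cells transiently transfected with multiplexed GAL4-UAS reporter units responsive to chimeric NR-GAL4 proteins; compound exposure 24 h. Reporter mRNA quantified by RT-PCR, 6-FAM labelling, HpaI digestion and capillary electrophoresis; gain of signal versus DMSO baseline.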

[7] = ATG_M_06_TRANS: Attagene TRANS-FACTORIAL HepG2 Assay for M06 Transcription Factor (Internal Marker) (AID 2282983); settings: HepG2 Attagene TRANS M06 internal marker reporter;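 further: reporter transcript level by RT-PCR then capillary electrophoresis fluorescence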
Summary of the method: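 Internal-marker background readout from a multiplexed TRANS reporter system in HepG2; 24 h dosing; mRNA induction quantified by RT-PCR plus capillary electrophoresis fluorescence; DMSO as negative control and baseline.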

[8] = biological target: Nuclear receptor subfamily 4 group A member 2 (Homo sapiens) (UniProt P43354); assay: ATG_NURR1_TRANS: Attagene TRANS-FACTORIAL HepG2 Assay for human Nuclear Receptor Related Protein 1 (NURR1) (AID 2282985); settings: HepG2 Attagene TRANS reporter, mRNA readout
Chain of Nuclear receptor subfamily 4 group A member 2 (Homo sapiens) (P43354 whole entry, looked up, the tested form may be a part): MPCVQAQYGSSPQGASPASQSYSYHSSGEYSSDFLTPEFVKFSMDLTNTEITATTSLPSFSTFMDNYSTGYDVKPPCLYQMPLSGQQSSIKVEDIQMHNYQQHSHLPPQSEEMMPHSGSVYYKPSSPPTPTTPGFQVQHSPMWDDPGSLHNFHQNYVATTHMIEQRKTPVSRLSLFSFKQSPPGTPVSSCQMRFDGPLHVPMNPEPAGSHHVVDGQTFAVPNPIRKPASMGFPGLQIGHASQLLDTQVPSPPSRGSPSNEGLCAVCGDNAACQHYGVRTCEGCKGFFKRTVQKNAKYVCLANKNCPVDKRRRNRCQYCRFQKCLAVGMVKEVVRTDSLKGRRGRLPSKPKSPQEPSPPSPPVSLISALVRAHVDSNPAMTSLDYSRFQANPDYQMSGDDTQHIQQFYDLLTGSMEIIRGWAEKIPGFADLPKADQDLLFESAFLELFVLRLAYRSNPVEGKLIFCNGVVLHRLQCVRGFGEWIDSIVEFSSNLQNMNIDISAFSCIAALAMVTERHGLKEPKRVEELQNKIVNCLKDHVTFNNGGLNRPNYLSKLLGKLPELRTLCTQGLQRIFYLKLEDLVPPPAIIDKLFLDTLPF
Summary of the method: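 HepG2 cells transiently transfected with GAL4-UAS reporter units and chimeric NR-Gal4 constructs; chemical exposure 24 h. Reporter mRNA quantified by RT-PCR, fluorescent labelling and capillary electrophoresis; gain of signal fitted relative to DMSO baseline.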

[9] = biological target: Transcriptional activator Myb (Homo sapiens) (UniProt P10242); assay: ATG_Myb_CIS: Attagene CIS-FACTORIAL HepG2 Assay for human Myeloblastosis (Myb) Proto-Oncogene Transcription Factor (AID 2282986; active means hit-call score of the fitted dose curve at least 0.9, where 1 is the maximum; inactive means score below 0.9); settings: HepG2 Attagene CIS-FACTORIAL Myb reporter transcription; actives raise or lower the signal
Chain of Transcriptional activator Myb (Homo sapiens) (P10242 whole entry, looked up): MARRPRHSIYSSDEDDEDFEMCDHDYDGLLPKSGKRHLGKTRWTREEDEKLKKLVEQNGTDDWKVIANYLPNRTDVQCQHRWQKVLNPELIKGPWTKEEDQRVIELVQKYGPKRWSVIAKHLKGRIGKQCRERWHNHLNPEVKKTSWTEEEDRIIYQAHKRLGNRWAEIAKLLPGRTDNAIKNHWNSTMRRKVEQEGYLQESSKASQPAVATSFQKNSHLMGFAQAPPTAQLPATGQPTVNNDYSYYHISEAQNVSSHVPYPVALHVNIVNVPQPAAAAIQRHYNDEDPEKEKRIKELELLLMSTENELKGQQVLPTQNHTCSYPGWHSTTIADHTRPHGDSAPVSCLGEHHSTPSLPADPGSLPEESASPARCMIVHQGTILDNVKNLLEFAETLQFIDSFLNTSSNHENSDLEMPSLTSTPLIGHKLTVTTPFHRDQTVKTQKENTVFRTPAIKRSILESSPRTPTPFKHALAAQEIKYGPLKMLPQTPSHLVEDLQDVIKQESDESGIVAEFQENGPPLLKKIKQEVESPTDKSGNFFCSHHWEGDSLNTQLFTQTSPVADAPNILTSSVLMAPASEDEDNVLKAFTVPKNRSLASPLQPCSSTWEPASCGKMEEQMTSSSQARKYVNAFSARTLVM
Summary of the method: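 In this HepG2 transient-transfection format, cis-regulated reporter mRNA is quantified 24 h post-dosing by RT-PCR with capillary electrophoresis, fitted bidirectionally to DMSO baseline.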

[10] = biological target: Estrogen-related receptor gamma (Homo sapiens) (UniProt P62508); assay: ATG_ERRg_TRANS: Attagene TRANS-FACTORIAL HepG2 Assay for human Estrogen-Related Receptor gamma (ERRg) (AID 2282977); settings: HepG2 Attagene TRANS reporter, ERRg transactivation;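 further: hits increase reporter signal over DMSO so potencies reflect activators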
Chain of Estrogen-related receptor gamma (Homo sapiens) (P62508 whole entry, looked up, the tested form may be a part): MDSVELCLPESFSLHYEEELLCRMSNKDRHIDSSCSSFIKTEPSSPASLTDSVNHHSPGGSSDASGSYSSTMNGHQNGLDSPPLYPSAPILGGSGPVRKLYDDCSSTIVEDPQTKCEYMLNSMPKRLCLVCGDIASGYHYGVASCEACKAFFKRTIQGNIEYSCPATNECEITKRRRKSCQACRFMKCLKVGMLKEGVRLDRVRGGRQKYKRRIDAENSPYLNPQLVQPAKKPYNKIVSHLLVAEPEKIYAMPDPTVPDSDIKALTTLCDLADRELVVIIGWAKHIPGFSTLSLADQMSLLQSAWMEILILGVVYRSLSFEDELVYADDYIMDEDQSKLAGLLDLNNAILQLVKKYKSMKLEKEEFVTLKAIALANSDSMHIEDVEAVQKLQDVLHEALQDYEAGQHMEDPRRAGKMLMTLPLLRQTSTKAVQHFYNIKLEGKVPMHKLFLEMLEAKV
Summary of the method: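 HepG2 cells transiently transfected with multiplexed GAL4-UAS reporter units and chimeric NR-Gal4 constructs were exposed to test chemicals for 24 h. Reporter mRNA was measured by RT-PCR, 6-FAM primer extension, HpaI digestion and capillary electrophoresis; gain-of-signal versus DMSO.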

[11] = biological target: Glucocorticoid receptor (Homo sapiens) (UniProt P04150); assay: ATG_GR_TRANS: Attagene TRANS-FACTORIAL HepG2 Assay for human Glucocorticoid Receptor (GR) (AID 2282978); settings: HepG2 Attagene TRANS GR reporter, mRNA transcription;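 further: activators score as hits since higher reporter transcript over DMSO is fitted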
Summary of the method: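 Exogenous NR-GAL4 fusion activity was assessed through induced GAL4-UAS reporter transcripts in transfected human HepG2 cells, quantified after 24 h by RT-PCR and fluorescent capillary electrophoresis with DMSO as baseline.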

[12] = biological target: Bile acid receptor (Homo sapiens) (UniProt Q96RI1); assay: ATG_FXR_TRANS: Attagene TRANS-FACTORIAL HepG2 Assay for Farnesoid X Receptor (FXR) (AID 2282979); settings: HepG2 Attagene TRANS FXR-GAL4 reporter transcription;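 further: hits raise reporter mRNA above DMSO so AC50 marks FXR activation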
Chain of Bile acid receptor (Homo sapiens) (Q96RI1 whole entry, looked up, the tested form may be a part): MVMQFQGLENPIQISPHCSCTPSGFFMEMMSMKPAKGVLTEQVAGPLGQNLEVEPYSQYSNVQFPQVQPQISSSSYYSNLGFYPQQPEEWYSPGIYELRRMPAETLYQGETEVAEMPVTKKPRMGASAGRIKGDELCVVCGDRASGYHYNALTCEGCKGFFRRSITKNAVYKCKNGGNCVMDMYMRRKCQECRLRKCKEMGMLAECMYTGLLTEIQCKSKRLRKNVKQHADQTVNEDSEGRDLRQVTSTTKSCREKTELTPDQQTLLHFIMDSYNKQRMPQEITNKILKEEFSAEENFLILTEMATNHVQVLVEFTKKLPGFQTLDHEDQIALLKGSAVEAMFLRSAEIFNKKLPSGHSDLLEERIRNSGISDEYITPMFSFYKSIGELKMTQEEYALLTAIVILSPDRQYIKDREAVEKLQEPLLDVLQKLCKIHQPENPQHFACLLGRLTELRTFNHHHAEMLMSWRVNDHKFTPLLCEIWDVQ
Summary of the method: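 After 24 h chemical treatment of transfected HepG2 cells, GAL4-UAS reporter transcripts driven by an exogenous FXR-GAL4 fusion were measured by RT-PCR and capillary electrophoresis. Increases over DMSO were fitted.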

[13] = biological target: Oxysterols receptor LXR-beta (Homo sapiens) (UniProt P55055); assay: ATG_LXRb_TRANS: Attagene TRANS-FACTORIAL HepG2 Assay for human Liver X Receptor beta (LXRb) (AID 2282981); settings: HepG2 Attagene TRANS GAL4-LXRb reporter, mRNA
Chain of Oxysterols receptor LXR-beta (Homo sapiens) (P55055 whole entry, looked up, the tested form may be a part): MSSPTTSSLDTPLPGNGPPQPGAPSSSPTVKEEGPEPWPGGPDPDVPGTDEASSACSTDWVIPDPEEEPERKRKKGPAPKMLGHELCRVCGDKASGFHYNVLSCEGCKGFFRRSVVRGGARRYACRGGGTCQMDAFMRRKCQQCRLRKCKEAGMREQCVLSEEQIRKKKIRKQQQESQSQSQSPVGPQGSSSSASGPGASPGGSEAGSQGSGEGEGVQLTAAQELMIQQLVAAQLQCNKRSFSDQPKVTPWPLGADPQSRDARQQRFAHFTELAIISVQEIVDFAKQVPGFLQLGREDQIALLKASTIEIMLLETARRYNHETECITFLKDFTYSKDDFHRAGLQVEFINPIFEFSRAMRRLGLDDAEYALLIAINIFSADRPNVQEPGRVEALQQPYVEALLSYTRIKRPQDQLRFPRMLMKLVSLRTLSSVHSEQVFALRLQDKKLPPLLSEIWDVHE
Summary of the method: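 HepG2 cells transiently transfected with multiple reporter transcription units carrying chimeric NR-Gal4 proteins acting on GAL4-UAS reporters; compound exposure 24 h. Reporter mRNA quantified by RT-PCR, 6-FAM labelling, HpaI digestion and capillary electrophoresis; gain of signal versus DMSO.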

[14] = ATG_M_32_TRANS: Attagene TRANS-FACTORIAL HepG2 Assay for M32 Transcription Factor (Internal Marker) (AID 2282984); settings: HepG2 Attagene TRANS M32 internal marker reporter;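 further: transcript level of a background control reporter unit measured by RT-PCR and capillary electrophoresis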
Summary of the method: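 HepG2 cells transiently transfected with multiple GAL4-UAS reporter transcription units, dosed for 24 hours; reporter mRNA quantified by RT-PCR, 6-FAM primer extension, HpaI digestion and capillary electrophoresis. Gain-of-signal fitted versus DMSO baseline; internal background-control marker.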

[15] = biological target: Nuclear respiratory factor 1 (Homo sapiens) (UniProt Q16656); assay: ATG_NRF1_CIS: Attagene CIS-FACTORIAL HepG2 Assay for human Nuclear Respiratory Factor 1 (NRF1) Orphan Gene (AID 2282987; active means hit-call score of the fitted dose curve at least 0.9, where 1 is the maximum; inactive means score below 0.9); settings: HepG2 NRF1 cis-element reporter, Attagene multiplex; actives raise or lower the signal
Summary of the method: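 Using DMSO as baseline, gain- or loss-of-signal was fitted for reporter mRNA levels in HepG2 cells transiently transfected with cis-regulated reporter units. Samples were taken 24 h after dosing and read by RT-PCR with capillary electrophoresis.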

[16] = biological target: Nuclear receptor subfamily 1 group I member 3 (Homo sapiens) (UniProt Q14994); assay: ATG_CAR_TRANS: Attagene TRANS-FACTORIAL HepG2 Assay for human Constitutive Androstane Receptor (CAR) (AID 2282969); settings: HepG2 Attagene TRANS-FACTORIAL CAR reporter;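 further: activators raise reporter mRNA above DMSO so AC50 marks induction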
Summary of the method: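 HepG2 cells transiently transfected with multiplexed GAL4-UAS reporter units expressing chimeric NR-Gal4 proteins; compound exposure 24 h. Reporter mRNA measured by RT-PCR, 6-FAM labelling, HpaI digestion and capillary electrophoresis; gain-of-signal fitted against DMSO baseline.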

[17] = biological target: Steroid hormone receptor ERR1 (Homo sapiens) (UniProt P11474); assay: ATG_ERRa_TRANS: Attagene TRANS-FACTORIAL HepG2 Assay for human Estrogen-Related Receptor alpha (ERRa) (AID 2282971); settings: HepG2 Attagene TRANS reporter, ERRa transactivation
Chain of Steroid hormone receptor ERR1 (Homo sapiens) (P11474 whole entry, looked up, the tested form may be a part): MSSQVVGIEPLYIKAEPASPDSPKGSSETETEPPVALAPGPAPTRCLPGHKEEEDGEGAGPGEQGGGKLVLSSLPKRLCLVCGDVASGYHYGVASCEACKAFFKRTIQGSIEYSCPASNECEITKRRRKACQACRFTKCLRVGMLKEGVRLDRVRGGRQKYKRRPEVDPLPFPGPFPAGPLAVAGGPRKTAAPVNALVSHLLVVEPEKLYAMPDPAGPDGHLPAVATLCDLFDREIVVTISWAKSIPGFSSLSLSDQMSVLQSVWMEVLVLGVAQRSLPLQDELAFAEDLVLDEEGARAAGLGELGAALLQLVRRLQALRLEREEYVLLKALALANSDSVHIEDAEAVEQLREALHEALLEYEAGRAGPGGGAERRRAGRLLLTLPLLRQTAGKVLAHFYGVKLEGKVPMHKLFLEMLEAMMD
Summary of the method: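 Signal gain relative to DMSO for an ERRa-Gal4 chimeric receptor, read as reporter mRNA by RT-PCR/capillary electrophoresis. Human HepG2 liver cells, transient multiplex reporter transfection, 24 h chemical exposure.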

[18] = ATG_M_19_TRANS: Attagene TRANS-FACTORIAL HepG2 Assay for M19 Transcription Factor (Internal Marker) (AID 2282974); settings: HepG2 Attagene TRANS-FACTORIAL M19 internal marker reporter
Summary of the method: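 Using RT-PCR and capillary electrophoresis, reporter mRNA from transiently transfected human HepG2 cells was quantified following 24 h exposure; activity was fitted in the positive direction against DMSO.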

[19] = biological target: Oxysterols receptor LXR-alpha (Homo sapiens) (UniProt Q13133); assay: ATG_LXRa_TRANS: Attagene TRANS-FACTORIAL HepG2 Assay for human Liver X Receptor alpha (LXRa) (AID 2282980); settings: HepG2 Attagene TRANS reporter, LXRa transactivation
Chain of Oxysterols receptor LXR-alpha (Homo sapiens) (Q13133 whole entry, looked up, the tested form may be a part): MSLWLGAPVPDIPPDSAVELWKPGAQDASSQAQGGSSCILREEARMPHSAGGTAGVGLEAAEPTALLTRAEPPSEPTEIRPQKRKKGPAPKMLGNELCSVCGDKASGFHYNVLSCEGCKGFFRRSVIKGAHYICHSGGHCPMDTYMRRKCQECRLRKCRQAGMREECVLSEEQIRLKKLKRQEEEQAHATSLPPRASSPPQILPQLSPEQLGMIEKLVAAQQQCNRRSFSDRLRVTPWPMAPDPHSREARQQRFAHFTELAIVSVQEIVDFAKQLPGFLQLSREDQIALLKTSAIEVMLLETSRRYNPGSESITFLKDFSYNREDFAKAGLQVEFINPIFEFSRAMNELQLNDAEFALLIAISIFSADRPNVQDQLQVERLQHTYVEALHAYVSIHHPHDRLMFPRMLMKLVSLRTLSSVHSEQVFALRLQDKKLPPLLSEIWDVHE
Summary of the method: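 In this multiplexed TRANS system, compounds act on HepG2 cells carrying GAL4-UAS reporter units and a receptor-GAL4 fusion for 24 h. Induced reporter RNA is amplified, fluorescently labelled and sized by capillary electrophoresis, with DMSO as baseline.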

Measured: outcome

NC(=O)OCC(COC(N)=O)c1ccccc1
inactive: [1] | [2] | [3] | [4] | [5] | [6] | [7] | [8] | [9]

Nc1ccc(Cl)cc1Cl
not listed: [3] | [5] | [6] | [16] | [17] | [18] | [19]
inactive: all other assays above

Cc1cccc(OCCOc2cccc(C)c2)c1
inactive: [1] | [2] | [16] | [17] | [4] | [18] | [13] | [14] | [9] | [15]

Cc1oncc1C(=O)Nc1ccc(C(F)(F)F)cc1
not listed: [10] | [11] | [15] | [16] | [17] | [18] | [19]
inactive: all other assays above

CC(C)(C)C1CCCCC1=O (stereo not given)
not listed: [8] | [10] | [11] | [12] | [15] | [16] | [17] | [18]
inactive: all other assays above

C[C@]12C=CC(=O)C=C1CC[C@@H]1[C@@H]2[C@@H](O)C[C@@]2(C)[C@H]1CC[C@]2(O)C(=O)CO
not listed: [3] | [5] | [6] | [11] | [12] | [14] | [16] | [19]
inactive: all other assays above

CC(=O)c1ccc[nH]1
not listed: [3] | [6] | [7] | [8] | [10] | [14] | [16] | [17]
inactive: all other assays above

Cc1cnc(NC(=O)C2=C(O)c3ccccc3S(=O)(=O)N2C)s1
not listed: [4] | [5] | [6] | [10] | [13] | [16] | [17]
inactive: all other assays above

c1ccc2c(c1)ccc1cc3c(ccc4ccccc43)cc12
not listed: [7] | [8] | [10] | [15] | [16] | [17]
inactive: all other assays above

O=c1cc[nH]c(=S)[nH]1
inactive: [1] | [2] | [3] | [17] | [4] | [10] | [6] | [7] | [14] | [15]

CC(C)=CCC[C@H](C)CCO
inactive: [1] | [2] | [3] | [4] | [13] | [6] | [7] | [8] | [9]
